Experimental data published in PubChem BioAssay (NCI).
The panel holds about 83,000 compounds, 20% with a hit somewhere; the sample as a whole holds those more often.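 Growth was measured after 48 h exposure to one concentration of compound in 96-well plates. Values under 10 count as active.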 Calls of active or inactive are those of the source.

System: HL-60(TB) leukemia
Test: NCI-60 one-dose screen, 48 h (100 = growth as untreated, 0 = no growth, -100 = all killed)
Conditions: 10 µM unless noted

Row | Compound | growth
1 | Cn1c(COC(=O)NCCN2CCOCC2)nc2c(N3CCOCC3)nc(-c3ccccc3)nc21 | -52.8% (active)
2 | O=C1/C(=C\c2ccccc2)CN(C(=O)c2ccccc2)C/C1=C\c1ccccc1 | 29.6% (inactive)
3 | c1ccc2c(-c3nc4ccccc4[nH]3)cccc2c1 | -3.88% (active)
4 | CCCCC1COc2cccc3c2N1C=C/C3=C\C(=O)N(C)c1cccc(Cl)c1 (stereo not given) | 98.7% (inactive)
5 | COc1cc(NCCCCCNC(C)(C)C)c2ncccc2c1 | 128% (inactive)
6 | CCCCNC(=O)Oc1ccc(/C(=C(/C)Cc2ccc(OC)cc2)c2ccc(OCCN3CCCC3)cc2)cc1 | 43.9% (inactive)
7 | COc1ccc(-c2nnc(-c3c(-c4ccccc4)nc4ncccn34)o2)cc1OC | 85.5% (inactive)
8 | O=C(Nc1ccccc1-c1nc2ccccc2c(=O)[nH]1)c1cc2ccccc2[nH]1 | 65.5% (inactive)
9 | O=c1c2cc(F)cc(Cl)c2sc2c(Cl)nc3ccccc3c12 | 115% (inactive)
10 | O=C(O)CN1C(=O)C=CC1=O | 96.9% (inactive)
11 | CCOC(=O)CC1CSC(N/N=C(/C)c2cccc(C(F)(F)F)c2)=N1 (stereo not given) | 101% (inactive)
12 | CCOC(=O)Nc1ccc2nc(-c3cscn3)[nH]c2c1 | 18.7% (inactive)
13 | CN1C2C=CC(=O)C1C1C(=O)N(c3ccccc3)C(=O)C12 (stereo not given) | 55.7% (inactive)
14 | CC1(C)N=C(N)N=C(N)N1c1cccc(CCCCc2ccccc2)c1 | -76% (active)
15 | CC(=O)N1N=C(c2ccc(Nc3nc(NCCO)nc(NCCO)n3)cc2)CC1c1ccc(Cl)cc1 (stereo not given) | 117% (inactive)
16 | COc1cc(NC(N)=NCC(C)(C)COc2ccc(C(F)(F)F)cc2)cnc1C#N | 24.7% (inactive)
17 | CC(C)[C@H](CO)Nc1nc(Nc2ccc(C(=O)NCCNS(=O)(=O)c3cccc4c(N(C)C)cccc34)c(Cl)c2)c2ncn(C(C)C)c2n1 | -36.7% (active)
18 | Nc1ncnc(N)c1NC(=O)c1ccc(OCc2ccccc2)cc1 | 108% (inactive)
19 | O=C1Nc2ccccc2/C1=C\c1ccccc1O | 75.2% (inactive)
20 | COc1ccc(-c2[nH][nH]c(=O)c2-c2nc3ccccc3s2)cc1 | 99.5% (inactive)

Row | Compound | growth
21 | C=C(C)[C@@H]1CC[C@]2(C(=O)N3CCN(C)CC3)CC[C@]3(C)[C@H](CC[C@@H]4[C@@]5(C)C/C(=C/c6ccco6)C(=O)C(C)(C)[C@@H]5CC[C@]43C)[C@@H]12 | 64.2% (inactive)
22 | c1ccc(-c2nc3sc(-c4ccccc4)cn3n2)cc1 | 78.8% (inactive)
23 | CCCCNC(=O)c1cc([N+](=O)[O-])cc(C2CCCCC2)c1O | 19.8% (inactive)
24 | O=C(NC(Cc1ccccc1)C(=O)CCl)OCc1ccccc1 (stereo not given) | 39.8% (inactive)
25 | Cc1ccc(C2CCCCC2)cc1Br | 97% (inactive)
26 | C=C[C@H]1CCC/C=C/[C@@H]2C[C@H](O)C[C@H]2[C@H](O)/C=C/C(=O)O1 | -0.65% (active)
27 | Cc1ccc(-c2cc(-c3cccnc3)[nH]c(=O)c2C#N)cc1 | 99% (inactive)
28 | CCSc1ccc(C2C(Br)C(=O)N2c2cc(OC)c(OC)c(OC)c2)cc1 (stereo not given) | -9.14% (active)
29 | COc1ccc(C/C(C)=C(\c2ccc(Cl)cc2)c2ccc(OCCCN(C)C)cc2)cc1 | 69.9% (inactive)
30 | COc1ccc(-c2nc(-c3nc4ccc(OC)cc4[nH]3)cc3c2[nH]c2ccccc23)cc1 | 34.7% (inactive)
31 | N=C(N)N=Nc1ccc(NN=C(N)N)c2ccccc12 | 113% (inactive)
32 | COc1cc2c(cc1-c1c(C)noc1C)ncc1nc(C3CCC(F)(F)CC3)n(C3CCC(OC(F)F)CC3)c12 (stereo not given) | 7.4% (active)
33 | CO[C@H]1C[C@@H]2CC[C@@H](C)[C@@](O)(O2)C(=O)C(=O)N2CCCC[C@H]2C(=O)O[C@H]([C@H](C)C[C@@H]2CC[C@@H](OC(=O)C(C)(CO)CO)[C@H](OC)C2)CC(=O)[C@H](C)/C=C(\C)[C@@H](O)[C@@H](OC)C(=O)[C@H](C)C[C@H](C)\C=C/C=C/C=C/1C | -11.9% (active)
34 | Cc1cc(C2(c3ccc(O)c(C)c3)OS(=O)(=O)c3ccccc32)ccc1O | 79% (inactive)
35 | CCCCCCCCCCCCCC1=NCC[N+]1(CCO)Cc1ccccc1 (stereo not given) | -63.8% (active)
36 | O=C1/C(=C/c2ccc(F)c(F)c2)CN(C(=O)C(Cl)Cl)C/C1=C\c1ccc(F)c(F)c1 | -47.1% (active)
37 | Nc1nc(N)c(N=Nc2ccc(C(=O)O)cc2)c(N)n1 | 90% (inactive)
38 | CC(=O)O[C@H]1[C@H](CC#CC#CC[C@@H]2C[C@]3(C)[C@H]4CC=C5[C@H]6[C@@H](C)[C@H](C)CC[C@]6(C(=O)NCCCCCCCCN)CC[C@@]5(C)[C@]4(C)CC[C@H]3C(C)(C)[C@H]2OC(C)=O)C[C@]2(C)[C@H]3CC=C4[C@H]5[C@@H](C)[C@H](C)CC[C@]5(C(=O)NCCCCCCCCN)CC[C@@]4(C)[C@]3(C)CC[C@H]2C1(C)C | 104% (inactive)
39 | COc1cccc(OC)c1OC(=O)c1ccccc1 | 110% (inactive)
40 | O=C1CC(SC(=S)C2CCCC2=O)C(=O)N1 (stereo not given) | 97% (inactive)
